# “And” between values parts separate entries of the source, which are not always exact repeats. Equal values may be shown once. Inconclusive results are not listed. The source made the active and inactive calls.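 Rule for the calls, unless noted: active = normalized viability below 100% at a tested concentration; inactive = the rest.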
# Assays:
# [1] = P. berghei load reduction in hepatocytes – cell-based, HepG2, luciferase luminescence, HepG2 viability, primary screen (AID 624349; in the data active = parasite load remaining mostly below about 12%, no sharp cut-off; inactive = mostly above about 10%;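 note: 100% = mean of DMSO negative control wells on the same plate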); conditions: P. berghei liver stage in HepG2, luciferase luminescence, concentration not given here; parasite load remaining: stronger effect = lower value; viability: measured here: HepG2 viability without parasites
# [2] = test system: Aerobactin synthetase IucA (Klebsiella pneumoniae); experiment: inhibition of K. pneumoniae IucA enzyme – biochemical, Tocris library, absorbance (AID 1345561; call rule not given here;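 note: 100% = enzyme without compound and 0% = no enzyme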); conditions: purified IucA enzyme assay, absorbance (OD) read-out; stronger effect = lower value;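 tested at 8 µM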
# [3] = viability loss in pontine glioma line – cell-based, JHH-DIPG-1, MIPE4.0, CellTiter-Glo, qHTS, dose response (AID 1347062; cut-off not given, nearly all actives have AC50 up to about 27 µM;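 for AC50: cells exposed to compound for two days before readout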); conditions: JHH-DIPG-1 viability, CellTiter-Glo ATP luminescence
# [4] = viability loss in pontine glioma line – cell-based, SU-DIPG-IV, MIPE4.0, CellTiter-Glo, qHTS, dose response (AID 1347063; cut-off not given, nearly all actives have AC50 up to about 30 µM;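 note: compound exposure lasted 48 hours before the viability readout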); conditions: CellTiter-Glo ATP luminescence
# [5] = growth inhibition of DIPG cells – cell-based, MIPE5.0 library, qHTS (AID 1347068; cut-off not given, nearly all actives have IC50 up to about 30 µM;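 for IC50: cells exposed to compound for 48 hours before viability readout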); conditions: SU-DIPG-XXV viability
# [6] = viability loss with induced miR-34 in A549 – imaging, A549 dox-inducible miR-34, nuclei and caspase counts, primary screen (AID 1347080;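 active = compounds whose cell count with miR-34 switched on is under 0.7 times the count with it off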); conditions: A549 miR-34 inducible, Hoechst nuclei count, 48 h
# [7] = compounds altering HSF1 focus formation in cells – imaging, Selleck Cancer Library (AID 1347162; in the data active = plate-normalised HSF1 focus index below about 0.46); conditions: human cells, HSF1 nuclear foci imaging, at 10 µM; SSMD: measured here: HSF1 foci SSMD mean; cell count: measured here: cell number; plate-normalised HSF1 focus index: stronger effect = lower value
# [8] = drug combination growth inhibition, ovarian cancer – cell-based, oncology-focused library, rucaparib conditional, profiling panel (AID 1508598); conditions: patient-derived ovarian cancer cells, CellTiter-Glo viability, 144 h, stronger effect = lower value
# [9] = galactose survival enhancers in mitochondrial complex I cybrids – cell-based, galactose medium, ATP luminescence, primary screen (AID 1645843;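 active = z-score of at least 1.8 in each of two replicates, scored against plate mean and spread of sample wells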;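 note: positive z means more ATP and so rescue of galactose-driven cybrid death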); conditions: complex I mutant cybrid cells, 72 h, stronger effect = higher value
# [10] = chitosan synthesis blockers in C. neoformans – flow cytometry, Cibacron Brilliant Red staining (AID 1347148; call rule not given here;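 note: compound exposure lasted three days at 37 degrees C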); conditions: Cryptococcus neoformans chitosan, stronger effect = lower value; at 10 µM unless noted
# [11] = compounds altering viability of human ES cells (AID 493140; call rule not given here;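 note: cells exposed to compounds for four days before counting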); conditions: human embryonic stem cell survival screen; stronger effect = higher value
# [12] = compounds altering circadian rhythm period length – cell-based, LOPAC library, luminescence reporter (AID 2774; call rule not given here;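 note: values are relative to mean of DMSO wells on each plate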); conditions: circadian reporter cells, at 7 µM, actives lie on both sides
# [13] = test system: Hepatitis C virus NS3 helicase; experiment: blockers of NS3h binding to ssDNA – biochemical, fluorescence polarization, LOPAC1280 library, primary screen (AID 687035; in the data active = inhibition above about 37%); conditions: Purified HCV NS3 helicase, Cy5-dT15 ssDNA binding fluorescence polarization; stronger effect = higher value; concentration not given here
# [14] = compounds altering Cy5-DNA-NS3h complex signal – biochemical, LOPAC1280, artefact control for HCV NS3 helicase inhibitor project (AID 687037; call rule not given here); conditions: Cy5-DNA-NS3h complex fluorescence interference counterscreen
# [15] = blockers of cellular phospholipid synthesis – cell-based, LOPAC library, screen 4, primary screen (AID 1347384; call rule not given here); conditions: animal cells, phospholipid biosynthesis inhibition screen; at 10 µM
# [16] = MELAS cybrid and Rieske KO viability enhancers – cell-based, MELAS cybrids, Rieske KO mouse fibroblasts, CellTiter-Glo, primary screen (AID 1508586;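 active = mean z-score across replicates of 1.96 or higher in either the MELAS or the Rieske mutant cell line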;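 note: z relative to plate mean and SD of compound and empty wells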); conditions: low glucose
# [17] = stronger effect = lower value, cell number ratio, induced over uninduced
# [18] = measured here: relative caspase fold change +Dox/-Dox
# [19] = measured here: total cells with miR-34 induction, stronger effect = lower value
# [20] = measured here: total cells without miR-34 induction
# [21] = MELAS cybrid survival, CellTiter-Glo 48 h, stronger effect = higher value
# [22] = Rieske KO mouse fibroblast survival, CellTiter-Glo 72 h
structure (smiles),measurement,setting,value
C[C@@H](N)C1CCC(C(=O)Nc2ccncc2)CC1 (stereo not given in full),parasite load remaining,[1],75.2% (inactive)
same,viability,[1],142%
same,remaining activity,[2],114% (inactive)
same,outcome,[3],inactive
same,outcome,[4],inactive
same,outcome,[5],inactive
same,fold change,[6]; [17],0.864 (inactive) and 0.892 (inactive)
same,fold change,[6]; [18],0.978 and 1.24
same,cell count,[6]; [19],4720 and 9420
same,cell count,[6]; [20],5470 and 10600
same,SSMD,[7],3.4
same,cell count,[7],7180
same,plate-normalised HSF1 focus index,[7],1.19 (inactive)
same,viability,"[8]; at 0.000305 µM, OCI-C5x cells, with rucaparib 10 µM, 100% = cells with rucaparib alone",112% (inactive)
same,viability,"[8]; at 0.000305 µM, OCI-C5x cells, without rucaparib",113% (inactive)
same,viability,"[8]; at 0.000305 µM, OCI-P5x cells, with rucaparib 20 µM, 100% = cells with rucaparib alone",93.5% (active)
same,viability,"[8]; at 0.000305 µM, OCI-P5x cells, without rucaparib",93.7% (active)
same,viability,"[8]; at 0.00122 µM, OCI-C5x cells, with rucaparib 10 µM, 100% = cells with rucaparib alone",112% (inactive)
same,viability,"[8]; at 0.00122 µM, OCI-C5x cells, without rucaparib",109% (inactive)
same,viability,"[8]; at 0.00122 µM, OCI-P5x cells, with rucaparib 20 µM, 100% = cells with rucaparib alone",96.3% (active)
same,viability,"[8]; at 0.00122 µM, OCI-P5x cells, without rucaparib",92.8% (active)
same,viability,"[8]; at 0.00488 µM, OCI-C5x cells, with rucaparib 10 µM, 100% = cells with rucaparib alone",115% (inactive)
same,viability,"[8]; at 0.00488 µM, OCI-C5x cells, without rucaparib",112% (inactive)
same,viability,"[8]; at 0.00488 µM, OCI-P5x cells, with rucaparib 20 µM, 100% = cells with rucaparib alone",99.1% (active)
same,viability,"[8]; at 0.00488 µM, OCI-P5x cells, without rucaparib",96.4% (active)
same,viability,"[8]; at 0.0195 µM, OCI-C5x cells, with rucaparib 10 µM, 100% = cells with rucaparib alone",106% (inactive)
same,viability,"[8]; at 0.0195 µM, OCI-C5x cells, without rucaparib",112% (inactive)
same,viability,"[8]; at 0.0195 µM, OCI-P5x cells, with rucaparib 20 µM, 100% = cells with rucaparib alone",89.2% (active)
same,viability,"[8]; at 0.0195 µM, OCI-P5x cells, without rucaparib",102% (inactive)
same,viability,"[8]; at 0.0781 µM, OCI-C5x cells, with rucaparib 10 µM, 100% = cells with rucaparib alone",113% (inactive)
same,viability,"[8]; at 0.0781 µM, OCI-C5x cells, without rucaparib",107% (inactive)
same,viability,"[8]; at 0.0781 µM, OCI-P5x cells, with rucaparib 20 µM, 100% = cells with rucaparib alone",96.5% (active)
same,viability,"[8]; at 0.0781 µM, OCI-P5x cells, without rucaparib",102% (inactive)
same,viability,"[8]; at 0.313 µM, OCI-C5x cells, with rucaparib 10 µM, 100% = cells with rucaparib alone",106% (inactive)
same,viability,"[8]; at 0.313 µM, OCI-C5x cells, without rucaparib",120% (inactive)
same,viability,"[8]; at 0.313 µM, OCI-P5x cells, with rucaparib 20 µM, 100% = cells with rucaparib alone",99.7% (active)
same,viability,"[8]; at 0.313 µM, OCI-P5x cells, without rucaparib",97.9% (active)
same,viability,"[8]; at 1.25 µM, OCI-C5x cells, with rucaparib 10 µM, 100% = cells with rucaparib alone",117% (inactive)
same,viability,"[8]; at 1.25 µM, OCI-C5x cells, without rucaparib",113% (inactive)
same,viability,"[8]; at 1.25 µM, OCI-P5x cells, with rucaparib 20 µM, 100% = cells with rucaparib alone",106% (inactive)
same,viability,"[8]; at 1.25 µM, OCI-P5x cells, without rucaparib",102% (inactive)
same,viability,"[8]; at 5 µM, OCI-C5x cells, with rucaparib 10 µM, 100% = cells with rucaparib alone",110% (inactive)
same,viability,"[8]; at 5 µM, OCI-C5x cells, without rucaparib",107% (inactive)
same,viability,"[8]; at 5 µM, OCI-P5x cells, with rucaparib 20 µM, 100% = cells with rucaparib alone",94.4% (active)
same,viability,"[8]; at 5 µM, OCI-P5x cells, without rucaparib",99.6% (active)
same,z-score,[9],-0.445 (inactive)
CCCC[C@@H](C=O)NC(=O)[C@H](CC(C)C)NC(=O)OCc1ccccc1,remaining activity,[2],86.3% (inactive)
same,IC50,[5],16.6 µM (active)
same,fold change,[6]; [17],0.927 (inactive) and 0.862 (inactive)
same,fold change,[6]; [18],1.01 and 0.983
same,cell count,[6]; [19],6040 and 7590
same,cell count,[6]; [20],6520 and 8800
same,fold fluorescence,[10],5.15 [at 137.9 µM] (inactive)
same,z-score,[9],2.31 (inactive)
N#CC(=C(/N)Sc1ccccc1N)/C(C#N)=C(\N)Sc1ccccc1N,survival,[11],104 (inactive)
same,remaining activity,[2],92.9% (inactive)
same,AC50,[4],8.33 µM (active)
same,fold fluorescence,[10],5.14 [at 131.4 µM] (inactive)
same,z-score,[9],-0.875 (inactive)
Cc1ccccc1C(=O)c1ccc(Nc2ccc(Br)cc2N)cc1Cl,parasite load remaining,[1],40.9% (inactive)
same,viability,[1],76.7%
same,remaining activity,[2],120% (inactive)
same,IC50,[5],23.5 µM (active)
same,fold change,[6]; [17],0.938 (inactive)
same,fold change,[6]; [18],1.33
same,cell count,[6]; [19],6770
same,cell count,[6]; [20],7220
same,z-score,[9],-0.695 (inactive)
Nc1nccc(-c2ccc3noc(-c4ccc(Cl)cc4)c3c2)n1,parasite load remaining,[1],22.2% (inactive)
same,viability,[1],88.2%
same,remaining activity,[2],127% (inactive)
same,outcome,[3],inactive
same,fold change,[6]; [17],0.777 (inactive)
same,fold change,[6]; [18],2.19
same,cell count,[6]; [19],3770
same,cell count,[6]; [20],4860
same,SSMD,[7],3.12
same,cell count,[7],7060
same,plate-normalised HSF1 focus index,[7],1.19 (inactive)
same,z-score,[9],-0.05 (inactive)
Oc1cc(O)cc(/C=C/c2ccc(O)c(O)c2)c1,period change,[12],-0.07 h (inactive)
same,survival,[11],27.6 (inactive)
same,inhibition,[13],-6% (inactive)
same,fluorescence ratio (interference),[14],0.9 (inactive)
same,remaining activity,[2],112% (inactive)
same,outcome,[5],inactive
same,fold change,[6]; [17],1.12 (inactive) and 0.813 (inactive) and 0.863 (inactive)
same,fold change,[6]; [18],0.772 and 1.12 and 0.797
same,cell count,[6]; [19],9320 and 2290 and 7210
same,cell count,[6]; [20],8350 and 2810
same,fold fluorescence,[10],4.54 [at 204.7 µM] (inactive)
same,outcome,[15],inactive
same,z-score,[9],-1.24 (inactive) and -0.7 (inactive)
CNC(=O)[C@H]1O[C@@H](n2cnc3c(NCc4cccc(I)c4)nc(Cl)nc32)[C@H](O)[C@@H]1O,remaining activity,[2],96.8% (inactive)
same,outcome,[5],inactive
same,fold change,[6]; [17],0.954 (inactive)
same,fold change,[6]; [18],0.816
same,cell count,[6]; [19],5880
same,cell count,[6]; [20],6160
same,z-score,[9],-0.4 (inactive)
N#C/C(=C\c1ccc(O)c(O)c1)C(=O)NCc1ccccc1,period change,[12],0.01 h (inactive)
same,survival,[11],133 (inactive)
same,parasite load remaining,[1],29.1% (inactive)
same,viability,[1],65.5%
same,inhibition,[13],0% (inactive)
same,fluorescence ratio (interference),[14],1 (inactive)
same,remaining activity,[2],113% (inactive)
same,outcome,[3],inactive
same,outcome,[5],inactive
same,fold change,[6]; [17],1.1 (inactive) and 0.928 (inactive)
same,fold change,[6]; [18],1.17 and 1.42
same,cell count,[6]; [19],2450 and 8410
same,cell count,[6]; [20],2230 and 9060
same,fold fluorescence,[10],6.89 [at 169.9 µM] (inactive)
same,z-score,[9],-0.425 (inactive)
NC(=O)c1ccc(-c2nc(-c3ccc4c(c3)OCCO4)c(-c3ccccn3)[nH]2)cc1,parasite load remaining,[1],23.5% (inactive)
same,viability,[1],94.8%
same,remaining activity,[2],105% (inactive)
same,outcome,[3],inactive
same,outcome,[5],inactive
same,fold change,[6]; [17],0.947 (inactive) and 0.907 (inactive)
same,fold change,[6]; [18],1.17 and 1.19
same,cell count,[6]; [19],6010 and 7770
same,cell count,[6]; [20],6350 and 8570
same,SSMD,[7],3.6
same,cell count,[7],7030
same,plate-normalised HSF1 focus index,[7],1.22 (inactive)
same,z-score,[9],-0.34 (inactive)
Cc1cccc(C#Cc2ccccc2)n1,period change,[12],0.065 h (inactive)
same,inhibition,[13],-1% (inactive)
same,fluorescence ratio (interference),[14],1 (inactive)
same,remaining activity,[2],102% (inactive)
same,outcome,[3],inactive
same,outcome,[4],inactive
same,fold change,[6]; [17],1.16 (inactive) and 0.932 (inactive) and 0.863 (inactive)
same,fold change,[6]; [18],0.95 and 0.499 and 0.79
same,cell count,[6]; [19],8900 and 6820 and 7820
same,cell count,[6]; [20],7690 and 7310 and 9060
same,outcome,[15],inactive
same,z-score,[16]; [21],-0.0615 (inactive)
same,z-score,[16]; [22],0.0234
same,z-score,[9],1.15 (inactive) and 1.02 (inactive)
Cc1ccc(NC(=O)c2cccc(N(C)C)c2)cc1NC(=O)c1ccc(O)cc1,survival,[11],103 (inactive)
same,remaining activity,[2],115% (inactive)
same,AC50,[3],3.32 µM (active)
same,AC50,[4],0.935 µM (active)
same,outcome,[5],inactive
same,fold change,[6]; [17],1.11 (inactive) and 0.903 (inactive) and 0.921 (inactive)
same,fold change,[6]; [18],0.888 and 0.797 and 0.511
same,cell count,[6]; [19],2990 and 8110 and 7940
same,cell count,[6]; [20],2700 and 8980 and 8620
same,fold fluorescence,[10],3.78 [at 128.4 µM] (inactive)
same,z-score,[16]; [21],-0.437 (inactive)
same,z-score,[16]; [22],0.706
same,z-score,[9],1.09 (inactive)
